From paper PMC4666376, “Characterisation of aptamer–target interactions by branched selection and high-throughput sequencing of SELEX pools”

Molecular target: PAI-1 wild type, active (human, UniProt P05121 24-402)
Test: branched SELEX with high-throughput sequencing; PAI-1 immobilised on polyclonal anti-PAI-1 antibody; HBS (10 mM HEPES pH 7.4, 140 mM NaCl), 2 mM MgCl2, 2 mM CaCl2, 0.1% BSA; RNA pool 100 nM; PAI-1 captured on antibody-coated wells; 45 min; binding temperature not stated (PAI-1 capture at room temperature); high values mean tight binding;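 also: Pool frequency after one selection round with this target divided by frequency before selection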
Conditions: protein: recombinant; tags: N-terminal His6; structured_RNA; 2'-F pyrimidines

PAI-1 wild type, active, sequence (P05121 24-402): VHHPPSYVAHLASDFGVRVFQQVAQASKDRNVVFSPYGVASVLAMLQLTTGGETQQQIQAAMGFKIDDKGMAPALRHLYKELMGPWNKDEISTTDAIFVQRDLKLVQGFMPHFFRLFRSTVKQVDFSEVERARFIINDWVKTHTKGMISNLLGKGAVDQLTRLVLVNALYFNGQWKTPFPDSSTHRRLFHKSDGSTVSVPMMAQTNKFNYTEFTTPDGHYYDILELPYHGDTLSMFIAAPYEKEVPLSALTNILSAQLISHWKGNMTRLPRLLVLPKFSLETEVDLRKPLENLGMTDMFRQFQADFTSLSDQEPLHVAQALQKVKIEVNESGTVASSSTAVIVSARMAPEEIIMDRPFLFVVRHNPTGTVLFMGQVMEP

| Sequence | binding signal |
| --- | --- |
| GGGGCCACCAACGACAUUCGCACUGUAGCUAUGUGGAUAGCGACCAGAAUUUCGUUGAUAUAAAUAGUGCCCAUGGAUC | 2.51 enrichment factor |
| GGGGCCACCAACGACAUUACGAACUUGUAGGCACGAAUACGCCGACCUCUAAUGUUGAUAUAAAUAGUGCCCAUGGAUC | 1.25 enrichment factor |
| GGGGCCACCAACGACAUUACACUGUAGCGAGCCAGACUCGCGACCAAAUGCGUUGAUAUAAAUAGUGCCCAUGGAUC | 0.89 enrichment factor |
| GGGGCCACCAACGACAUUCAACGUGCACUGUAGCUGUACAAAGCGACCAACGUUGAUAUAAAUAGUGCCCAUGGAUC | 6.23 enrichment factor |
| GGGGCCACCAACGACAUUGUCGUAGGCAGAUAGAUUAUAUCCGCUGACCAGUGUUGAUAUAAAUAGUGCCCAUGGAUC | 2.25 enrichment factor |
| GGGGCCACCAACGACAUUACGUAGUUGCCUAAUAAAGGUAGCGAUUUGGAUUCGUUGAUAUAAAUAGUGCCCAUGGAUC | 1.28 enrichment factor |
| GGGGCCACCAACGACAUUGCCGUAGGCGAUAAUACAUCGCUGAUCAUUUGUACGUUGAUAUAAAUAGUGCCCAUGGAUC | 2.34 enrichment factor |
| GGGGCCACCAACGACAUUGACCCGUAGUGUCUUACUACGACUUGUAGAUGUUGUUGAUAUAAAUAGUGCCCAUGGAUC | 0.5 enrichment factor |
| GGGGCCACCAACGACAUUUAAGUUCGUCUCACUGACUCUGCAGUGAGUCUAAUGUUGAUAUAAAUAGUGCCCAUGGAUC | 7.58 enrichment factor |
| GGGGCCACCAACGACAUUGCCGUAGGUGCGGGAACACUUCACCGAUCGAUGUUGUUGAUAUAAAUAGUGCCCAUGGAUC | 2.29 enrichment factor |
| GGGGCCACCAACGACAUUGAUCACUAAGGUUAGACCGGAGUGCCGUAGAAUGCGUUGAUAUAAAUAGUGCCCAUGGAUC | 0.88 enrichment factor |
| GGGGCCACCAACGACAUUAUGCCGUAGGCGCUAGAUGUGCCGAUCAUAAUGCAGUUGAUAUAAAUAGUGCCCAUGGAUC | 0.5 enrichment factor |
| GGGGCCACCAACGACAUUCUGGCCGUAGGACAAUAGUCCGAUCCAGAUAUAGAGUUGAUAUAAAUAGUGCCCAUGGAUC | 0.54 enrichment factor |
| GGGGCCACCAACGACAUUCGUAACGUAGGGAGUAUUCCCGAUCAGAAUGUACAGUUGAUAUAAAUAGUGCCCAUGGAUC | 0.36 enrichment factor |
| GGGGCCACCAACGACAUUAGCAGUCGUAGGCCGUAAUGGCUGACCUGUAUGACGUUGAUAUAAAUAGUGCCCAUGGAUC | 0.68 enrichment factor |
| GGGGCCACCAACGACAUUGACCCGGUCACUUAUGUGGCCGAUAUCGUAGAUGCGUUGAUAUAAAUAGUGCCCAUGGAUC | 0.2 enrichment factor |
| GGGGCCACCAACGACAUUAUUUUCCGGUCGUUUAGGUGUUCAACACUCCGGAUGUUGAUAUAAAUAGUGCCCAUGGAUC | 8.72 enrichment factor |
| GGGGCCACCAACGACAUUUGCGUAAGCAUCCUUCGAUGUACCACAUCGAGAUCGUUGAUAUAAAUAGUGCCCAUGGAUC | 1.04 enrichment factor |
| GGGGCCACCAACGACAUUGAUCAACGAUCACCAUGAUACACAUGGAUCACGUAGUUGAUAUAAAUAGUGCCCAUGGAUC | 0.62 enrichment factor |
| GGGGCCACCAACGACAUUCGUGUUGUAUCUGUUAUACAGCAUGUUAUUUGUGCGUUGAUAUAAAUAGUGCCCAUGGAUC | 3.72 enrichment factor |
| GGGGCCACCAACGACAUUGCCGUAGUGCAGGGUUGCUUGCAUGAUCAAUUGUUGUUGAUAUAAAUAGUGCCCAUGGAUC | 2.1 enrichment factor |
| GGGGCCACCAACGACAUUAUCGACCAUAACGUAGCGGGCUUUCCCGUGAUCAGGUUGAUAUAAAUAGUGCCCAUGGAUC | 0.91 enrichment factor |
| GGGGCCACCAACGACAUUUCCGUGAGGAUCUAUGUUGUGGAAAACAACAGUUCGUUGAUAUAAAUAGUGCCCAUGGAUC | 1.09 enrichment factor |
| GGGGCCACCAACGACAUUAAGUUUCGUCCGGAUCGUGCAAUCCGGUCUAUGUGGUUGAUAUAAAUAGUGCCCAUGGAUC | 4.02 enrichment factor |
| GGGGCCACCAACGACAUUCCUGCAACGUAGGCGCGUAAGCUCCGAUCAAGGAUGUUGAUAUAAAUAGUGCCCAUGGAUC | 0.53 enrichment factor |
